Measurements taken from paper PMC5540273 (PLoS ONE, 2017).

What was measured:
Settings in all cases: concentration: 1 μM, replicates: in singlicate; n = 1
HIPK4 = test system: HIPK4
HPK1 = test system: HPK1
HUNK = test system: HUNK
ICK = test system: ICK
IGF1R = test system: IGF1R
IKK-alpha = test system: T1, IKK-alpha
T1 construct: gene CHUK

IKK-beta = test system: T2, IKK-beta
T2 construct: gene IKBKB

IKK-epsilon = test system: T3, IKK-epsilon
T3 construct: gene IKBKE

INSRR = test system: INSRR
INSR = test system: INSR
IRAK1 = test system: IRAK1
IRAK3 = test system: IRAK3
IRAK4 = test system: IRAK4
ITK = test system: ITK
[1] = test system: JAK1(JH1domain-catalytic)
[2] = test system: JAK1(JH2domain-pseudokinase)
[3] = test system: JAK2(JH1domain-catalytic)
[4] = test system: JAK3(JH1domain-catalytic)
JNK1 = test system: T4, JNK1
T4 construct: gene MAPK8

JNK2 = test system: T5, JNK2
T5 construct: gene MAPK9
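Further: KINOMEscan kinase panel screen.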

SMILES | %Inh (HIPK4) | %Inh (HPK1) | %Inh (HUNK) | %Inh (ICK) | %Inh (IGF1R) | %Inh (IKK-alpha) | %Inh (IKK-beta) | %Inh (IKK-epsilon) | %Inh (INSRR) | %Inh (INSR) | %Inh (IRAK1) | %Inh (IRAK3) | %Inh (IRAK4) | %Inh (ITK) | %Inh [1] | %Inh [2] | %Inh [3] | %Inh [4] | %Inh (JNK1) | %Inh (JNK2)
CC[C@@H]1CO[C@H](C(=O)Nc2ccccc2)CN1c1cc(-c2ccc3c(N)n[nH]c3c2)nc(NC)n1 [GSK2376236] | 0% | 15% | 0% | 0% | 0% | 0% | 1% | 6% | 0% | 10% | 0% | 5% | 0% | 3% | 11% | 0% | 0% | 0% | 0% | 17%
O=C(Nc1n[nH]c2nc(-c3cccs3)c(Br)cc12)C1CCCC1 [SB-743341] | 4% | 14% | 23% | 65% | 3% | 0% | 0% | 4% | 26% | 2% | 0% | 0% | 0% | 10% | 0% | 0% | 0% | 0% | 69% | 44%
COc1cccc(CNC(=O)NC2CCN(c3ccnc(Nc4ccc(F)cc4)n3)C2)c1 (stereo not drawn) [GSK1379723] | 0% | 40% | 0% | 21% | 4% | 44% | 14% | 0% | 18% | 0% | 23% | 5% | 17% | 9% | 5% | 0% | 6% | 0% | 32% | 3%
Cc1ccc(-c2nc(Nc3ccncc3)c3ccccc3n2)s1 [GSK189015] | 27% | 41% | 0% | 19% | 18% | 2% | 20% | 0% | 22% | 9% | 0% | 19% | 2% | 22% | 16% | 38% | 3% | 0% | 20% | 19%
COc1ccc(CSc2nnc(-c3ccc4c(c3)CCO4)o2)cc1 | 0% | 0% | 0% | 0% | 0% | 0% | 0% | 0% | 0% | 0% | 0% | 0% | 0% | 8% | 18% | 0% | 0% | 0% | 0% | 0%
O=C(Nc1n[nH]c2nc(-c3cccs3)c(Br)cc12)C1CC1 [SB-735297] | 10% | 16% | 0% | 24% | 0% | 0% | 9% | 0% | 0% | 0% | 0% | 0% | 0% | 0% | 13% | 21% | 20% | 0% | 40% | 15%
COC(=O)c1cccc(NC(=O)NC2CCN(c3ccnc(Nc4ccc(F)cc4)n3)C2)c1 (stereo not drawn) [GSK1379725] | 0% | 51% | 0% | 17% | 0% | 0% | 5% | 0% | 0% | 0% | 0% | 0% | 14% | 8% | 4% | 0% | 0% | 0% | 17% | 28%
Cc1c(Cn2c(C)c(C)n3c(=O)cc(N4CCOCC4)nc23)cccc1C(F)(F)F [GSK2328680] | 0% | 33% | 0% | 0% | 0% | 7% | 0% | 0% | 52% | 0% | 0% | 0% | 0% | 15% | 0% | 0% | 0% | 0% | 50% | 0%
Fc1ccc(-c2nc3n(c2-c2ccncc2)CCS3)cc1 [GI98581] | 0% | 44% | 8% | 0% | 17% | 0% | 0% | 0% | 6% | 0% | 3% | 4% | 0% | 5% | 10% | 0% | 0% | 0% | 73% | 96.2%
CCc1ccc(-c2ccc3c(c2)-c2n[nH]cc2S(=O)(=O)N3C)cc1 | 23% | 16% | 34% | 0% | 0% | 0% | 0% | 0% | 0% | 0% | 0% | 0% | 0% | 0% | 18% | 14% | 3% | 0% | 1% | 0%
Cc1c(Cn2c3ccccc3n3c(=O)cc(N4CCOCC4)nc23)cccc1C(F)(F)F [GSK2306394] | 0% | 5% | 0% | 6% | 33% | 35% | 27% | 0% | 11% | 0% | 0% | 14% | 11% | 11% | 13% | 0% | 35% | 0% | 21% | 5%
O=c1cc(N2CCOCC2)nc2n(Cc3cccc(Cl)c3Cl)c3ccccc3n12 [GSK2299009] | 0% | 19% | 0% | 14% | 5% | 0% | 0% | 37% | 7% | 0% | 12% | 15% | 4% | 13% | 24% | 0% | 0% | 0% | 7% | 32%
Cc1ccc(NC(=O)Nc2ccccc2F)cc1-c1ccc(C(=O)Nc2ccncc2)cc1 [GSK1398477] | 0% | 44% | 31% | 18% | 0% | 0% | 6% | 19% | 11% | 16% | 0% | 31% | 1% | 19% | 12% | 0% | 12% | 0% | 28% | 27%
CC(C)c1cc(-c2ccc3c(N)n[nH]c3c2)nc(N)n1 [GSK2250882] | 30% | 45% | 0% | 0% | 6% | 0% | 4% | 10% | 0% | 4% | 31% | 4% | 0% | 11% | 0% | 8% | 0% | 0% | 21% | 30%
O=C(Nc1n[nH]c2cc(-c3ccsc3)ccc12)C1CC1 [SB-732932] | 17% | 0% | 0% | 63% | 0% | 9% | 9% | 0% | 14% | 9% | 3% | 22% | 9% | 0% | 0% | 4% | 8% | 0% | 36% | 25%
CNC(=O)c1ccc(C)c(-n2c(C)cc(OCc3ccc(F)cc3F)c(Br)c2=O)c1 | 0% | 0% | 0% | 0% | 0% | 0% | 0% | 0% | 6% | 0% | 0% | 0% | 0% | 0% | 0% | 0% | 0% | 0% | 0% | 100%
c1ccc(-c2ccnc3[nH]ccc23)cc1 [SB-693578] | 0% | 48% | 2% | 13% | 14% | 47% | 64% | 0% | 0% | 5% | 64% | 0% | 43% | 18% | 1% | 2% | 69% | 76% | 32% | 0%
COc1ccc(CSc2nnc(-c3ccc4nccn4c3)o2)cc1C(F)(F)F | 6% | 0% | 0% | 0% | 0% | 10% | 7% | 11% | 8% | 5% | 44% | 30% | 38% | 20% | 0% | 0% | 13% | 1% | 0% | 0%
Cc1ccc(NC(=O)Nc2ccc(Cl)cc2)cc1-c1ccc(C(=O)Nc2ccncc2)cc1 [GSK1398472] | 0% | 43% | 23% | 17% | 6% | 0% | 8% | 5% | 0% | 0% | 17% | 4% | 7% | 18% | 6% | 0% | 0% | 0% | 0% | 7%
Nc1nccc(-c2c(-c3ccc(F)cc3)ncn2C2CCN(Cc3ccccc3)CC2)n1 [SB-219980] | 0% | 11% | 37% | 1% | 0% | 0% | 0% | 5% | 1% | 0% | 0% | 0% | 0% | 7% | 0% | 0% | 0% | 0% | 62% | 95.2%
Cc1cnc(N)c(/C=C/c2cncc(C(=O)NCCc3ccc(Cl)cc3Cl)c2)c1.Cl [GSK190937] | 17% | 45% | 10% | 0% | 8% | 19% | 46% | 29% | 0% | 31% | 16% | 0% | 0% | 0% | 0% | 0% | 0% | 0% | 0% | 18%
